Measured values as given in PubChem BioAssay (NCI).
The panel holds about 83,000 compounds, 20% with a hit somewhere; the sample as a whole holds those more often.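 Cell lines were cultured in 96-well plates, exposed to a single compound concentration, and assessed for percent growth 48 hours later.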 Values without a mark were called inactive. Active and inactive are the calls of the source. Rule for the calls: active = growth percent below 10; inactive = the rest.

What was measured:
Assay in all cases: NCI-60 one-dose screen, 48 h (100 = growth as untreated, 0 = no growth, -100 = all killed)
RPMI-8226 leukemia = conditions: 10 µM unless noted
OVCAR-8 ovarian = conditions: 10 µM unless noted
OVCAR-5 ovarian = conditions: 10 µM unless noted
OVCAR-4 ovarian = conditions: 10 µM unless noted
SK-OV-3 ovarian = conditions: 10 µM unless noted
IGROV1 ovarian = conditions: 10 µM unless noted
OVCAR-3 ovarian = conditions: 10 µM unless noted
HS 578T breast = conditions: 10 µM unless noted
NCI/ADR-RES ovarian = conditions: 10 µM unless noted
T-47D breast = conditions: 10 µM unless noted
BT-549 breast = conditions: 10 µM unless noted
MDA-MB-435 melanoma = conditions: 10 µM unless noted
SW-620 colon = conditions: 10 µM unless noted
MCF7 breast = conditions: 10 µM
HCT-116 colon = conditions: 10 µM unless noted
HCC-2998 colon = conditions: 10 µM unless noted
KM12 colon = conditions: 10 µM unless noted

| SMILES | growth (RPMI-8226 leukemia) | growth (OVCAR-8 ovarian) | growth (OVCAR-5 ovarian) | growth (OVCAR-4 ovarian) | growth (SK-OV-3 ovarian) | growth (IGROV1 ovarian) | growth (OVCAR-3 ovarian) | growth (HS 578T breast) | growth (NCI/ADR-RES ovarian) | growth (T-47D breast) | growth (BT-549 breast) | growth (MDA-MB-435 melanoma) | growth (SW-620 colon) | growth (MCF7 breast) | growth (HCT-116 colon) | growth (HCC-2998 colon) | growth (KM12 colon) |
| --- | --- | --- | --- | --- | --- | --- | --- | --- | --- | --- | --- | --- | --- | --- | --- | --- | --- |
| C#CCn1cc(C=C2C(=O)NC(=O)NC2=O)c2cc(Cl)ccc21 | 70.3% | 87.5% | 74.3% | 75.9% | 112% | 82.8% | 88.5% | 84% | 99.8% | 60.8% | 64.6% | 88.3% | 97.7% | 72.4% | 71.5% | 95.6% | 85.6% |
| COc1cc([C@@H]2NC(=O)NC(C)=C2C(=O)Nc2nc(-c3ccc(Cl)cc3)cs2)ccc1O | 111% | 102% | 100% | 90.5% | 87.8% | 96.6% | 111% | 101% | 97.2% | 77.1% | 98.8% | 104% | 103% | 103% | 99.3% | 104% | 102% |
| CC1=CCC(OC(=O)C(C)(C)CCC(O)(C(=O)OC2(C(C)C)CCC3(C)OC3C2)C(C)C)(C(C)C)CC1 (stereo not drawn) | -37.8% (active) | -41.7% (active) | -77.9% (active) | -84.1% (active) | -92.2% (active) | -60.5% (active) | -97% (active) | -7.09% (active) | -9.23% (active) | -55.2% (active) | -88.6% (active) | -98% (active) | -62.1% (active) | -61.1% (active) | -41.2% (active) | -72.8% (active) | -79% (active) |
| CCCCCCC(O)(c1ccc(F)cc1)C(CN1CCOCC1)c1ccccc1 (stereo not drawn) | 16.9% | 33.5% | 69.8% | 31.7% | 76.7% | 44% | 2.28% (active) | 51.6% | 17.2% | 14.3% | 61.9% | 35.8% | 26.3% | 20.4% | 18.5% | 23.3% | 29% |
| COc1cccc(C2=NN3C(C2)c2ccccc2OC3c2ccc(/C=C3\SC(=O)NC3=O)cc2)c1 (stereo not drawn) | 99.4% | 94.8% | 108% | 103% | 96.8% | 100% | 102% | 96.4% | 111% | 100% | 97.1% | 105% | 97.8% | 90.7% | 109% | 106% | 94.6% |
| OC(c1ccccc1)c1nnc(SCc2ccccc2)n1Cc1ccccc1 (stereo not drawn) | 72.5% | 98.8% | 92.8% | 81.6% | 90% | 93.7% | 103% | 94% | 92.8% | 85.2% | 88.4% | 97.8% | 105% | 92.9% | 92.2% | 111% | 108% |
| COc1ccc(C(=O)C2CC2c2ccc(Cl)cc2)cc1 (stereo not drawn) | 38.4% | 78.2% | 115% | 72.2% | 104% | 83.7% | 74.7% | 82.4% | 78.9% | 80.8% | 57.3% | 95.6% | 102% | 103% | 77.1% | 98.8% | 68.7% |
| COc1ccccc1N1C(=N)S/C(=C\c2ccc(OCc3ccccc3F)cc2)C1=O | 70.1% | 55.3% | 101% | 87% | 102% | 73.5% | 86.7% | 86.7% | 71.3% | 66.8% | 97.4% | 90.4% | 88.1% | 33% | 67.8% | 109% | 71.2% |
| Clc1ccc(Nc2scc3[n+]2CCC3)cc1 | 98.5% | 103% | 96.5% | 88.9% | 97.7% | 104% | 101% | 100% | 96.8% | 89.7% | 99.2% | 97.7% | 96.9% | 89.6% | 96.2% | 104% | 97.8% |
